Compounds without any hit were thinned out: in the full panel of roughly 83,000, 20% have a hit.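 Method: cells in 96-well plates; compound added at one concentration; 48 h incubation; percent growth measured; values under 10 scored active.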 A number with no mark means an inactive call. Active and inactive are the calls of the source.
What follows are molecules tested on SNB-19 CNS (assay: NCI-60 one-dose screen, 48 h (100 = growth as untreated, 0 = no growth, -100 = all killed)). Conditions: 10 µM.

Row | SMILES | growth
1 | Clc1ccc(/C=C2\CCCC3C2=Nc2ccccc2NC3c2ccc(Cl)cc2)cc1 (stereo not given) | 92%
2 | CCC(c1ccc(OC)cc1)C(CC)c1ccc(O)c(CN2CCN(C)CC2)c1 (stereo not given) | 74.5%
3 | CC[C@@H](C(=O)[C@H](C)[C@H](O)[C@@H](C)[C@H]1O[C@H]([C@@H](CC)C(=O)N(CC)CC)CC[C@H]1C)C1O[C@]2(C=C[C@@H](O)[C@]3(CC[C@@](C)([C@H]4CC[C@](O)(CC)[C@H](C)O4)O3)O2)[C@H](C)C[C@@H]1C (stereo not given in full) | 12.8%
4 | c1ccc(/C(=N\Nc2ccc3ccccc3n2)c2ccccn2)cc1 | 26.1%
5 | O=C(NCCCNS(=O)(=O)c1ccc(Cl)cc1)Nc1ccc(-n2cc(-c3ccncc3)c(-c3ccc(Cl)c(O)c3)n2)cc1 | 51.1%
6 | Nc1ncnc2c1ncn2C1(CO)OCC(O)C(O)C1O (stereo not given) | 103%
7 | CN(C)CCOc1ccc(-c2nc3sccn3c2-c2ccnc(S(C)(=O)=O)n2)cc1 | 99.1%
8 | CC[C@H]1OC(=O)[C@H](C)[C@@H](O[C@H]2C[C@@](C)(OC)[C@@H](O)[C@H](C)O2)[C@H](C)[C@@H](O[C@@H]2O[C@H](C)C[C@H](N(C)C)[C@H]2O)[C@](C)(OC)C/C(C)=C2/O[C@@]1(C)C=C2C | 57.4%
9 | COc1cc(/C=C2\CCCC3=C2NC(N)=NC3c2cc(OC)c(OC)c(OC)c2)cc(OC)c1OC (stereo not given) | 61.6%
10 | O=[N+]([O-])c1cccc(/C=N/NC(=S)NC23CC4CC(CC(C4)C2)C3)c1 | 80.6%
11 | CNC(=O)c1cc(Oc2ccc3c(c2)sc2nc(-c4ccc(N)cc4)cn23)ccn1 | 32.1%
12 | COc1ccc2c(c1)OC(N)=C(C#N)C2c1cc(OC)c(OC)c(OC)c1 (stereo not given) | 44.7%
13 | S=C(NCc1ccccc1)NCc1ccccc1 | 95.1%
14 | CC(=O)OC1C=CC(OC(C)=O)O1 (stereo not given) | 104%
15 | Cc1ccc(Cl)cc1NC(=O)CCl | 82.2%
16 | CCC(C)[C@H](NC(C)=O)C(=O)N[C@@H](CCCNC(=N)N)C(=O)N[C@@H](CCCCN)C(=O)N[C@@H](CC1CCC(O)CC1)C(=O)NC(C(=O)N[C@@H](CCSC)C(=O)N[C@@H](CCCNC(=N)N)C(=O)N[C@@]1(C)CCC/C=C\CCC[C@@](C)(C(=O)NC(C(=O)N[C@@H](CCC(=O)O)C(=O)N[C@@H](CC(C)C)C(=O)N[C@H](C(=O)N[C@@H](CCC(=O)O)C(N)=O)C(C)C)[C@@H](C)O)NC(=O)[C@H](CCC(N)=O)NC(=O)[C@H](CC(C)C)NC(=O)[C@H](CC(C)C)NC1=O)[C@@H](C)O (stereo not given in full) | 110%
17 | COc1cc2cc(Oc3ccc(NC(=O)c4cccc(C(F)(F)F)c4)cc3)c(C)nc2cc1OC | 58.8%
18 | COC(=O)C1(O)NC(=C(C#N)C#N)C(C#N)=C1C(=O)c1ccc(OC)c(OC)c1 (stereo not given) | 97.1%
19 | COc1ccc(-c2onc(N)c2-c2cc(OC)c3c(c2)OCO3)cc1 | 52.8%
20 | NC(N)=N/N=C(\c1ccccc1)C(O)c1ccccc1 (stereo not given) | 95.3%
21 | COc1cc2cc(Oc3ccc(NC(=O)c4ccccc4)cc3)c(C)nc2cc1OC | 98.6%
22 | CS(=O)(=O)c1nccc(-c2c(-c3cccc(OCc4ccc(F)cc4)c3)nc3sccn23)n1 | 83.2%
23 | CCOC(=O)c1cc(C(=O)c2ccc(F)cc2F)n2ccccc12 | 84.3%
24 | O=C(N/N=C/c1ccc(Cl)cc1)c1ccccc1Nc1cccc(C(F)(F)F)c1 | 88.4%
25 | CC(C)(C)OC(=O)N1CCc2c(sc3ncnc(N/N=C/c4ccccc4Br)c23)C1 | 93.1%
26 | CC(C)N(CCOc1ccc(-c2nc3sccn3c2-c2ccnc(S(C)(=O)=O)n2)cc1)C(C)C | 107%
27 | CN(C)CCCOc1ccc(NC2=C(Cl)C(=O)C(Nc3ccc(OCCCN(C)C)cc3)=C(Cl)C2=O)cc1 | -48.6% (active)
28 | COc1cccc(C2C(C#N)=C(N)Oc3cc(N)ccc32)c1 (stereo not given) | 44.6%
29 | Cc1ccc(NCCN(C)CC(C)O)c2c(=O)c3ccccc3sc12 (stereo not given) | 54.5%
30 | CCCCN(CCCC)C(=O)[C@H](CC)[C@@H]1CC[C@@H](C)[C@@H]([C@H](C)[C@@H](O)[C@@H](C)C(=O)[C@H](CC)C2O[C@]3(C=C[C@@H](O)[C@]4(CC[C@@](C)([C@H]5CC[C@](O)(CC)[C@H](C)O5)O4)O3)[C@H](C)C[C@@H]2C)O1 (stereo not given in full) | 15.3%

From PubChem BioAssay (NCI)
